Screens: PubChem, National Center for Advancing Translational Sciences (NCATS)
TDP1 cell CPT: DT40-hTDP1 cell growth loss with CPT. actives 12% (n = 420,000). chicken DT40 Tdp1-/-;hTDP1 cells + 20 nM CPT, ATP luminescence, 48 h. Potency, µM (series often up to 46.2 µM), for inactives: at the top dose activity change, negative = growth inhibition, most hits filed as inhibitors; also: potency is read from the fitted curve at half-maximal effect; nearly all actives have a fitted effect of over 55% in size
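Cell growth measured by CellTiter-Glo luminescence after a minimum 48 h, 37 C compound exposure with 20 nM CPT in Tdp1-knockout DT40 cells stably expressing hTDP1, seeded 400/well; qHTS titration format.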
TDP1 cell noCPT: qHTS for Inhibitors of human tyrosyl-DNA phosphodiesterase 1 (TDP1): qHTS in cells in absence of CPT. actives 15% (n = 420,000). Potency, µM (doses to about 46.2 µM), for the others: top-dose activity change, negative = growth inhibition, actives largely listed as inhibitors. DT40 Tdp1-/- hTDP1 cells, no CPT, ATP luminescence, 48 h; also: potency is read from the fitted curve at half-maximal effect; nearly all actives have a fitted effect of over 55% in size
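Compound effects on proliferation are scored in DT40 Tdp1-/-;hTDP1 cells in the absence of CPT. ATP levels (CellTiter-Glo luminescence) are recorded after a ≥48 hr, 37 °C incubation.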
HT1080 IDH1KD tx: kills HT-1080 cells with IDH1 knockdown; HT-1080 IDH1 knockdown viability, ATP luminescence, 48 h; Potency, µM (highest dose often 46.1 µM), for inactives: top-dose activity, negative = toxicity, usual class: cytotoxic; actives 2% (n = 360,000);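 also: potency is read from the fitted curve at half-maximal effect; 0% = DMSO wells and -100% = cell-free medium wells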
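HT-1080-IDH1KD cells (IDH1 knocked down), 750/well in RPMI with 5% FBS, treated with compound 48 h at 37 degrees C. Viability by CellTiter-Glo luminescence, normalised to DMSO and no-cell wells; concentration-response curves classed.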
IL1B secr inh: inhibitors of inflammasome signaling (IL-1 beta secretion). THP-1 LPS/ATP IL-1B secretion, AlphaLISA, 16 h; active compounds read low. activity change, % at 57.5 µM. actives 4.7% (n = 360,000). AID 743279; in the data active = activity change below about -50%; inconclusive = mostly about -30% to -49%
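Secreted IL-1B measured by AlphaLISA bead assay after 16 h compound exposure of THP-1 cells; compounds (final up to 57.5 uM) added 1 h before LPS (250 ng/mL) and ATP (1.25 mM) stimulation; lower signal means less secretion.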
HT1080NT lethal: kills 2HG-producing HT-1080-NT fibrosarcoma cells; HT-1080-NT fibrosarcoma viability, CellTiter-Glo ATP luminescence, 48 h; actives 1.6% (n = 360,000); AID 686970; Potency, µM (titrated, usually from 46.1 µM), inactives show at the top dose activity, negative = less viability, most hits filed as cytotoxic;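 also: NT is the 2HG producing partner of a matched IDH1 knockdown line; potency is read from the fitted curve at half-maximal effect; 0% = DMSO-treated cells and -100% = media-only wells without cells; nearly all actives have a fitted effect of over 55% in size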
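Viability of the 2HG-overproducing fibrosarcoma line after 48 hours of compound exposure at 37 degrees C was determined by luminescence with CellTiter-Glo, and concentration-effect curves were then fitted and categorized.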
ELG1 DNA repair: ELG1-dependent DNA repair inhibition. HEK293T ELG1-luciferase reporter, luminescence, 16 h; DNA damage induced by 5-fluorouridine. Potency, µM (titrated, usually from 46.1 µM), inactives show at the highest dose activity change, negative = inhibition, hits mostly inhibitors. actives 2.3% (n = 330,000). AID 504467; also: potency is read from the fitted curve at half-maximal effect; nearly all actives have a fitted effect of over 55% in size
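In this reporter screen, reduction of luminescence relative to DMSO vehicle indicated activity. Compounds and 5-fluorouridine were added together to 2,000 cells per well, incubated for 16 hr at 37 °C, then developed with ONE-Glo.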
* = called active by the depositor; ? = inconclusive; nt = no result shown; [ ] = another dose, or the depositor's remark. An excerpt weighted towards active compounds, which were near 19% of everything screened. Unless noted, calls follow the shape of the dose curve; as a rule, active = well fitted curve in the direction sought with a large enough effect; inconclusive = small, poorly fitted or top-dose-only effect, or another doubt; inactive = no such curve, though single readings can be large; an effect the other way counts as inactive or inconclusive. Unless noted, % is scaled to controls: 0 for no effect and ±100 for the full control effect.

SMILES	TDP1 cell CPT	TDP1 cell noCPT	HT1080 IDH1KD tx	IL1B secr inh	HT1080NT lethal	ELG1 DNA repair
O=C(O)CCCc1ccc(N(CCCl)CCCl)cc1	0.46µM*	0.65µM*	1%	-1	-7%	0%
O=C1CCN(C(=O)CNC(=O)Cc2ccccc2)CC1	17%	1%	5%	16	6%	12%
CCc1ccc(OCC(=O)N2CCN(CCc3ccccn3)CC2)cc1	-5%	-23%	nt	nt	nt	nt
CC(C)Oc1cc(-n2c(=S)[nH]c3ccccc3c2=O)c(Cl)cc1Cl	?	16µM*	?	29	-27%	14%
CCOP(=O)(OCC)c1cc(C)c(O)c(C(C)(C)C)c1	?	?	0%	0	-5%	-3%
CCOC(=O)c1cnc(N2CC2)nc1N	0.46µM*	0.92µM*	7%	-8	-2%	nt
CCCCCOc1ccc(C)cc1CN(CCCl)CCCl	16µM*	16µM*	?	nt	-22%	?
O=C(Cc1ccccc1)N1CCN(Cc2cccc(Cl)c2)CC1	-3%	-16%	?	-6	9%	-16%
C#C[C@]1(O)C=C[C@H]2[C@@H]3CCC4=CC(=O)CC[C@@H]4[C@H]3CC[C@@]21CC	15µM*	15µM*	nt	nt	nt	nt
CC(=O)Nc1ccc(OCC(O)Cn2c3ccccc3c3ccccc32)c(C)c1 (centres undefined)	?	18µM*	?	-60*	?	?
O=C1NC(=S)SC1=Cc1ccc(N(CCCl)CCCl)cc1	13µM*	16µM*	-5%	-19	-21%	nt
COC(=O)[C@]12OC[C@]34C([C@@H](O)[C@@H]1O)[C@]1(C)CC(=O)C(O)=C(C)[C@@H]1C[C@H]3OC(=O)[C@H](O)[C@@H]24 (some centres undefined)	2.9µM*	1.5µM*	?	-23	?	?
COc1ccc(C(=O)Nc2ccc(-c3cc(C(F)(F)F)nn3-c3ccccc3)cc2)cc1OC	18µM*	13µM*	nt	nt	nt	nt
C[C@]12CC[C@H]3[C@@H](CCC4=C(O)C(=O)CC[C@@H]43)[C@@H]1CC[C@@H]2OC(=O)CCC1CCCC1	-6%	-21%	nt	nt	nt	nt
CN1CCN=C(c2ccccc2)c2cc(Cl)ccc21	-88%	-86%	nt	nt	nt	nt
CC[C@]1(C(=O)OC)[C@H]2C(=O)N(Cc3ccccc3)C(=O)[C@H]2[C@H]2CN=C(SCc3ccc(C(=O)OC)cc3)N21	21µM*	?	-1%	19	4%	?
C[C@]12CCC(=O)C[C@H]1CC[C@@H]1[C@@H]2CC[C@]2(C)C(=O)CC[C@@H]12	-16%	?	9%	-4	5%	?
O=C1NC2C(=CC(O)C(O)C2O)c2cc3c(cc21)OCO3 (centres undefined)	0.41µM*	0.29µM*	1.2µM*	-101*	?	nt
O=C(COc1ccccc1Cl)N1CCN(CCc2ccccn2)CC1	-1%	-5%	nt	nt	nt	nt
CC(CN)CC(=O)O (centres undefined)	0%	13%	nt	nt	nt	nt
COc1ccc(CN2Cc3cnnn3-c3ccccc3C2C#N)cc1 (centres undefined)	1.8µM*	1.8µM*	6.5µM*	-102*	8.2µM*	nt
c1ccc2[nH]c(CCN3CCCCC3)nc2c1	-10%	-6%	0%	-5	2%	nt
O=C(COc1ccc(Cl)cc1)Nc1ccc(Cl)cc1C(=O)c1ccccc1	-6%	-9%	nt	nt	nt	nt
CCCCC[C@@H]1CCCCC[C@H](O)C[C@H](O)[C@@H](O)/C=C/C(=O)O1	?	?	-2%	0	-19%	nt
